Test results published in article PMC7862700, “An all-to-all approach to the identification of sequence-specific readers for epigenetic DNA modifications on cytosine”.

How the values were obtained:
Experiment in all cases: DAPPL (digital affinity profiling via proximity ligation, sequencing); 10 mM Tris-HCl pH 7.5, 50 mM NaCl, 1 mM DTT, 4% glycerol, room temperature, 30 min; GST-TFs on glutathione beads, 16-mer random dsDNA library, 0.1% formaldehyde crosslink after washing; high values mean tight binding
Conditions in all cases: protein: recombinant; tags: N-terminal GST; dsDNA, one strand shown
FLI1 = target: T1, FLI1 (Homo sapiens, UniProt Q01543 1-452)
T1 sequence: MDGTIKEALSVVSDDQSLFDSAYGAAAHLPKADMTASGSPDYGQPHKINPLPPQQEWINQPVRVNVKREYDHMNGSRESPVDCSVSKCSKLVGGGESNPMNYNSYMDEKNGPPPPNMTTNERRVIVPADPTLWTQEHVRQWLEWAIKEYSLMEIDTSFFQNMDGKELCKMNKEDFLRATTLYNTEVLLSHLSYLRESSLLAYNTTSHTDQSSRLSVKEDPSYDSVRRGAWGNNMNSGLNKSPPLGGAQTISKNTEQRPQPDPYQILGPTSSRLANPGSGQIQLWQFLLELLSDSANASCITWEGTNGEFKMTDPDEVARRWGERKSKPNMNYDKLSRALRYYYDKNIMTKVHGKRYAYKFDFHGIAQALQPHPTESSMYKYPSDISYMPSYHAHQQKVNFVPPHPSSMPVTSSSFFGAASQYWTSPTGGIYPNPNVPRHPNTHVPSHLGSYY
Outline: (§1)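 After expression in yeast as GST fusions, human transcription factors were bound to glutathione beads, DNA-barcoded and mixed with a tag-only sample. The pools were incubated with 200 nmole of a 16-mer random double-stranded DNA library in Tris/NaCl/DTT/glycerol buffer (30 min, room temperature), washed and crosslinked with 0.1% formaldehyde. Proximity ligation with BsaI/T4 ligase ran for 1 h at 37 °C, before PCR amplification and sequencing on an Illumina NextSeq500. Binding signal is a hexamer's read frequency for a factor divided by its frequency for the tag-only sample.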

ELK1 = target: T2, ELK1 (Homo sapiens, UniProt P19419 1-428)
T2 sequence: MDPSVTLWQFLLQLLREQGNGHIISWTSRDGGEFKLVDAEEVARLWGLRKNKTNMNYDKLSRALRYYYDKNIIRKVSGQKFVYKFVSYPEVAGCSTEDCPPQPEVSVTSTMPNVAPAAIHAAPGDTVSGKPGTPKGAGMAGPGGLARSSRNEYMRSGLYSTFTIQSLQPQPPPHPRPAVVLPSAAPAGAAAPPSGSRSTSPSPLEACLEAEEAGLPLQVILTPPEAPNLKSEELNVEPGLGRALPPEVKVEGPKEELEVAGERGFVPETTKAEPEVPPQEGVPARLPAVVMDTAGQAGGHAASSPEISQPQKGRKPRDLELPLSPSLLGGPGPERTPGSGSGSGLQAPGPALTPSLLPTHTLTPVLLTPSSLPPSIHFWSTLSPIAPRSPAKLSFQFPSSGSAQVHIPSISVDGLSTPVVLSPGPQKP
Outline: as §1

GABPA = target: T3, GABPA (Homo sapiens, UniProt Q06546 1-454)
T3 sequence: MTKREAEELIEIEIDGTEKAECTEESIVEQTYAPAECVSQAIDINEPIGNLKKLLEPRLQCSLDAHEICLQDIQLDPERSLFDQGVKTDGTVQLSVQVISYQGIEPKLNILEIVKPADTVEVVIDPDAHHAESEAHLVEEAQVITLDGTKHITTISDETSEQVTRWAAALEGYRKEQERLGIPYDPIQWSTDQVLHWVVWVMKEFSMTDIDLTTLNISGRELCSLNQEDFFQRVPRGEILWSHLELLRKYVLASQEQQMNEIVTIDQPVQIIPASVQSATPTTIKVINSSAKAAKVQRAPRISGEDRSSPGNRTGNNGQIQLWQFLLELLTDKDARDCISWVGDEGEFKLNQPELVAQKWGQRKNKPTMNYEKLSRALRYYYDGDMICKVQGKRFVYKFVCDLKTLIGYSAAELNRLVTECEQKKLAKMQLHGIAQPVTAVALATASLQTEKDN
Outline: as §1

ERG = target: T4, ERG (Homo sapiens, UniProt P11308 1-479)
T4 sequence: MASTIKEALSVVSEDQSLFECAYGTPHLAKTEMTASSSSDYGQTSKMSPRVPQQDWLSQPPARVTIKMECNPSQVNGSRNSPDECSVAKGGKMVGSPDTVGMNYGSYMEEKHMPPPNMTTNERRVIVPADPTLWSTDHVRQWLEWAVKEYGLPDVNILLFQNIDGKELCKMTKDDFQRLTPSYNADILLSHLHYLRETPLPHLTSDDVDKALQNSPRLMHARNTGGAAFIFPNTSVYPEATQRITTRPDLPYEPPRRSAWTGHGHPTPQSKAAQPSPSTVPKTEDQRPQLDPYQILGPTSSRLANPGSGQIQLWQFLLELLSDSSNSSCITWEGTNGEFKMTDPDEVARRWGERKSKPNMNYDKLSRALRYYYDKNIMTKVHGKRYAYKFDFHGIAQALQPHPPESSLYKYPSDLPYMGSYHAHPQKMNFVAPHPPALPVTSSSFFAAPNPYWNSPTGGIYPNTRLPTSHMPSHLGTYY
Outline: as §1

ELF1 = ELF1 (Homo sapiens, UniProt P32519 1-619)
Sequence of ELF1 (P32519 whole entry): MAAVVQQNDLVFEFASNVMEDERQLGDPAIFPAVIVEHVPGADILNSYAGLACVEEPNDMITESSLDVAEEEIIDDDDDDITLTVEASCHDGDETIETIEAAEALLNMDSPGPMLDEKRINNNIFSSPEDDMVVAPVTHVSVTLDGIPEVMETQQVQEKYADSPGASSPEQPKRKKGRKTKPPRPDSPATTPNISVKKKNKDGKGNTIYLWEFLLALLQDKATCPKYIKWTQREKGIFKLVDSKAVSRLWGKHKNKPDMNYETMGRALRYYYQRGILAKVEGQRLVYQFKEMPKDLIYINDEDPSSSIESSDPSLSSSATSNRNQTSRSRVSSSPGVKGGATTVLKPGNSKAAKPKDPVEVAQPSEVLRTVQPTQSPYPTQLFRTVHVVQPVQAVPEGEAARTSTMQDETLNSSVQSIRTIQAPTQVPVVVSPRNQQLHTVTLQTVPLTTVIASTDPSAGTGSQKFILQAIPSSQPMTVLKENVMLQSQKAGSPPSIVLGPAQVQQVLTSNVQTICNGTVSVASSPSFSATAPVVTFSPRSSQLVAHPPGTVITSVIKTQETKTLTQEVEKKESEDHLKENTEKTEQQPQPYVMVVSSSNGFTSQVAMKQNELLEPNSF
Outline: as §1

EHF = target: T5, EHF (Homo sapiens, UniProt Q9NZC4 1-300)
T5 sequence: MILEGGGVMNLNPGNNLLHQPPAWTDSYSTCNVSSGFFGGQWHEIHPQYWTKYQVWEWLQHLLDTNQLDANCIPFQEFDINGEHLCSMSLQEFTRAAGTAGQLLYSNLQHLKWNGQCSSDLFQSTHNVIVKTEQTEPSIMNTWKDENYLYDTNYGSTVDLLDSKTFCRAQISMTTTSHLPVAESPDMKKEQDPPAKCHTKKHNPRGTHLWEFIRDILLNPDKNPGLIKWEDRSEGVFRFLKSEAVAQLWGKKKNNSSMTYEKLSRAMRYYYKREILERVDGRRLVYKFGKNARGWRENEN
Outline: as §1

SPI1 = SPI1 (Homo sapiens, UniProt P17947 1-270)
Outline: as §1

SPIB = SPIB (Homo sapiens, UniProt Q01892 1-262)
Sequence of SPIB (Q01892 whole entry): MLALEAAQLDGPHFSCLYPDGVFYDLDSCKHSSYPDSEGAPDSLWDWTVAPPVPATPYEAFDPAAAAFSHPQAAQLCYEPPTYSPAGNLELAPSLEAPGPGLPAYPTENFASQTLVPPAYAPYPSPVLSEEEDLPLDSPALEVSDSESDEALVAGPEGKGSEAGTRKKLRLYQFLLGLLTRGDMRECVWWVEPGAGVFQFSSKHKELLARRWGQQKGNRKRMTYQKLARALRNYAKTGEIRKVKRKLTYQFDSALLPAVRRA
Outline: as §1

ELK3 = target: T6, ELK3 (Homo sapiens, UniProt P41970 1-407)
T6 sequence: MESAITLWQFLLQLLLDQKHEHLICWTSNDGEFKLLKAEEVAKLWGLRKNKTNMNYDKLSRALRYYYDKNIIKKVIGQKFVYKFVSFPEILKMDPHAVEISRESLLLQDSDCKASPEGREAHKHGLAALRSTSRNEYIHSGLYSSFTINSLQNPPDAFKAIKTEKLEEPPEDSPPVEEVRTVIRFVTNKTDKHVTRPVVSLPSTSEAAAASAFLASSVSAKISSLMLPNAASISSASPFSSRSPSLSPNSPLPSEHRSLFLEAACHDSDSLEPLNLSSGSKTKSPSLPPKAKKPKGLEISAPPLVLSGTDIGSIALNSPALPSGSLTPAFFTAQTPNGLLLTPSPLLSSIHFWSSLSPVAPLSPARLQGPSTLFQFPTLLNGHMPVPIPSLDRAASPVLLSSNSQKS
Outline: as §1

FEV = target: T7, FEV (Homo sapiens, UniProt Q99581 1-238)
T7 sequence: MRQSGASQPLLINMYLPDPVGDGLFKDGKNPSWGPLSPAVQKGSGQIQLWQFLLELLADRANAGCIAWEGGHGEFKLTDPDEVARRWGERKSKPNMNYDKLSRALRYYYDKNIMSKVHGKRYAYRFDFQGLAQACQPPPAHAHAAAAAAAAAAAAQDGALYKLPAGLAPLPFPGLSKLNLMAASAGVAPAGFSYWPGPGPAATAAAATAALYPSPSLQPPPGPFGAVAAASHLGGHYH
Outline: as §1

ETV5 = ETV5 (Homo sapiens, UniProt P41161 1-510)
Sequence of ETV5 (P41161 whole entry): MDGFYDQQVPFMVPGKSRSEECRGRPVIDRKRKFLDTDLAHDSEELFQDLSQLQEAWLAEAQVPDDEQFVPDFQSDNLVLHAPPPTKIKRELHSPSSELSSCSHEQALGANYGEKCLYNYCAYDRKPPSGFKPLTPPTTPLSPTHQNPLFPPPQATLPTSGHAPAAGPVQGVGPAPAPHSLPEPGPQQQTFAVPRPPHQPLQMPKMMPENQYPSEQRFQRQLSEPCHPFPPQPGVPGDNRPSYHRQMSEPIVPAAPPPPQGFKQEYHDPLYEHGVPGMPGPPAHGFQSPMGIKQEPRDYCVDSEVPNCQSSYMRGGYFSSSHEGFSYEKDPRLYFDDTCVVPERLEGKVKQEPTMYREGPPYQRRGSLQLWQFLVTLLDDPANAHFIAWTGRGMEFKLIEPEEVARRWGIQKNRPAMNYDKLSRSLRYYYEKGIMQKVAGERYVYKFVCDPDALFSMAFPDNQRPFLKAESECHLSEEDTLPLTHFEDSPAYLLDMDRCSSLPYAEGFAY
Outline: as §1

SPIC = target: T8, SPIC (Homo sapiens, UniProt Q8N5J4 1-248)
T8 sequence: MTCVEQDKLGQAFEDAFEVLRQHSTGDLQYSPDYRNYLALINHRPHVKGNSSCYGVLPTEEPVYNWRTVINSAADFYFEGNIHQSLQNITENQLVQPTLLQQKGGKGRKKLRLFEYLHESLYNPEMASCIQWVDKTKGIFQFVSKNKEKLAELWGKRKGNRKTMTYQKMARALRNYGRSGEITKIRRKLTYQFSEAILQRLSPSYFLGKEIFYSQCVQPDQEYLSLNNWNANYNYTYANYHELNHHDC
Outline: as §1

ELF4 = ELF4 (Homo sapiens, UniProt Q99607 1-663)
Sequence of ELF4 (Q99607 whole entry): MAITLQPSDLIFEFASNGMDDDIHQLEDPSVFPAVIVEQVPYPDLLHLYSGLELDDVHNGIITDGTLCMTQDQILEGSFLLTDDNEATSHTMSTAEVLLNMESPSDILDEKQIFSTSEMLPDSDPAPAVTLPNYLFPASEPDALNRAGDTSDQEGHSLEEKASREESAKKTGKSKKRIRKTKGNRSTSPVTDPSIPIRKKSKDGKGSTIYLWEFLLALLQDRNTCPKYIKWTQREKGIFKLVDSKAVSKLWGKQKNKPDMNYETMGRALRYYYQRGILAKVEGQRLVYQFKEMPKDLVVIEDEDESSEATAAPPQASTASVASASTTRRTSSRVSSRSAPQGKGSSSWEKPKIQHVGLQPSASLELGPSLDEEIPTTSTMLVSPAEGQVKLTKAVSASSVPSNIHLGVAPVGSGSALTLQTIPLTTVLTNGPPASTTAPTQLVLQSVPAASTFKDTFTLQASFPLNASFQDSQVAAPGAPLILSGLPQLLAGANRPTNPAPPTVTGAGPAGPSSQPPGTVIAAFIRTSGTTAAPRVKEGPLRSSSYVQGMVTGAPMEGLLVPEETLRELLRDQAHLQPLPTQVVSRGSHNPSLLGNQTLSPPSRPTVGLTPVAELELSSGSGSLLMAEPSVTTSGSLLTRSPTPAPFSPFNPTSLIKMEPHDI
Outline: as §1

ELK4 = target: T9, ELK4 (Homo sapiens, UniProt P28324-2 1-405)
T9 sequence: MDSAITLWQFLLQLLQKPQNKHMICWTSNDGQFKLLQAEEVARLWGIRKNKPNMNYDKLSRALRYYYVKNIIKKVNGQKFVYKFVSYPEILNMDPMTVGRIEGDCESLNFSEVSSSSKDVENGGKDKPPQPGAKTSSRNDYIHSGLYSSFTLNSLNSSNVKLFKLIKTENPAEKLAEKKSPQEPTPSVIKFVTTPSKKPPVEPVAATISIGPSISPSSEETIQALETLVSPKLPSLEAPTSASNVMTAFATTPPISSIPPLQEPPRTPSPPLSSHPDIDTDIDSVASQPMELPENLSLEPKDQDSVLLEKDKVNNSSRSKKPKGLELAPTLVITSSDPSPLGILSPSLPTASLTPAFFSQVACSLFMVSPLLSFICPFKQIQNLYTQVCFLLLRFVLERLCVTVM
Outline: as §1

ETV2 = target: T10, ETV2 (Homo sapiens, UniProt O00321 1-342)
T10 sequence: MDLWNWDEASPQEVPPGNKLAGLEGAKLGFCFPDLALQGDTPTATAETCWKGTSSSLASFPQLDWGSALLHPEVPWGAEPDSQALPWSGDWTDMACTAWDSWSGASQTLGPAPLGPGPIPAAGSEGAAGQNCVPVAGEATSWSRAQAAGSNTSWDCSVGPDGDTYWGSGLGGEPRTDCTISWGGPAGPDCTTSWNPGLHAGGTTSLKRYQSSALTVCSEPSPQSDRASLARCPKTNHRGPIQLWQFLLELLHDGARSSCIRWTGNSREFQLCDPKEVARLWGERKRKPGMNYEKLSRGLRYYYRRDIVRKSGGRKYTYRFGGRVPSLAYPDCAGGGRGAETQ
Outline: as §1

ELF3 = target: T11, ELF3 (Homo sapiens, UniProt P78545 1-371)
T11 sequence: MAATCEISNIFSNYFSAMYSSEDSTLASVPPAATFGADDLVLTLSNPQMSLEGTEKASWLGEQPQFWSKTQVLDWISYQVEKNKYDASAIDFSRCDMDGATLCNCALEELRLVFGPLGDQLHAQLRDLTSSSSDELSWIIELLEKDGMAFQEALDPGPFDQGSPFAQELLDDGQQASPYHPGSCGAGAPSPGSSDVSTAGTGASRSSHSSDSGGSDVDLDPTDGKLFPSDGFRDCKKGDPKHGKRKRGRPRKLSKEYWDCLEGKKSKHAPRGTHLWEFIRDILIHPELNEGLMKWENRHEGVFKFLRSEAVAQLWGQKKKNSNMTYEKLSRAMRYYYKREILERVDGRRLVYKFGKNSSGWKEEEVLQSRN
Outline: as §1

ETV1 = ETV1 (Homo sapiens, UniProt P50549 1-477)
Sequence of ETV1 (P50549 whole entry): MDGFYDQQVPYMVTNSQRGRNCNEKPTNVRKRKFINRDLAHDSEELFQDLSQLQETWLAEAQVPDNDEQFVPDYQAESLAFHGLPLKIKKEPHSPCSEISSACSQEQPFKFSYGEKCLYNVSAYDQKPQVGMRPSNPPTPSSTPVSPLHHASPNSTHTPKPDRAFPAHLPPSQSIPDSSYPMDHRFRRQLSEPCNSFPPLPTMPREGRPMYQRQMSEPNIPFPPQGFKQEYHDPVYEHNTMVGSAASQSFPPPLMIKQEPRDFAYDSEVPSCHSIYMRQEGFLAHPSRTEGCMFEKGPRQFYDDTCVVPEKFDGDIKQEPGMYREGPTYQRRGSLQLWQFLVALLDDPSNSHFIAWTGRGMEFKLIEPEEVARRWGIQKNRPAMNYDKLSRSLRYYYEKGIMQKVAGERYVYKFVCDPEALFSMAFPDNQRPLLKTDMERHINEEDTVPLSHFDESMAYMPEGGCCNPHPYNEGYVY
Outline: as §1

Sequence	binding signal (FLI1)	binding signal (ELK1)	binding signal (GABPA)	binding signal (ERG)	binding signal (ELF1)	binding signal (EHF)	binding signal (SPI1)	binding signal (SPIB)	binding signal (ELK3)	binding signal (FEV)	binding signal (ETV5)	binding signal (SPIC)	binding signal (ELF4)	binding signal (ELK4)	binding signal (ETV2)	binding signal (ELF3)	binding signal (ETV1)
TTCAGT	1.07 fold enrichment (6-mer frequency, TF over GST control)	1.04 fold enrichment (6-mer frequency, TF over GST control)	1.06 fold enrichment (6-mer frequency, TF over GST control)	1.03 fold enrichment (6-mer frequency, TF over GST control)	1.09 fold enrichment (6-mer frequency, TF over GST control)	1.04 fold enrichment (6-mer frequency, TF over GST control)	1.11 fold enrichment (6-mer frequency, TF over GST control)	1 fold enrichment (6-mer frequency, TF over GST control)	1.02 fold enrichment (6-mer frequency, TF over GST control)	1.01 fold enrichment (6-mer frequency, TF over GST control)	1.05 fold enrichment (6-mer frequency, TF over GST control)	1.11 fold enrichment (6-mer frequency, TF over GST control)	1.11 fold enrichment (6-mer frequency, TF over GST control)	1.1 fold enrichment (6-mer frequency, TF over GST control)	1.08 fold enrichment (6-mer frequency, TF over GST control)	1.08 fold enrichment (6-mer frequency, TF over GST control)	1.07 fold enrichment (6-mer frequency, TF over GST control)
CCCACA	1.13 fold enrichment (6-mer frequency, TF over GST control)	1.12 fold enrichment (6-mer frequency, TF over GST control)	1.26 fold enrichment (6-mer frequency, TF over GST control)	1.07 fold enrichment (6-mer frequency, TF over GST control)	1.17 fold enrichment (6-mer frequency, TF over GST control)	1.12 fold enrichment (6-mer frequency, TF over GST control)	1.08 fold enrichment (6-mer frequency, TF over GST control)	1.1 fold enrichment (6-mer frequency, TF over GST control)	1.08 fold enrichment (6-mer frequency, TF over GST control)	1.17 fold enrichment (6-mer frequency, TF over GST control)	1.14 fold enrichment (6-mer frequency, TF over GST control)	1.2 fold enrichment (6-mer frequency, TF over GST control)	1.15 fold enrichment (6-mer frequency, TF over GST control)	1.1 fold enrichment (6-mer frequency, TF over GST control)	1.1 fold enrichment (6-mer frequency, TF over GST control)	1.14 fold enrichment (6-mer frequency, TF over GST control)	1.07 fold enrichment (6-mer frequency, TF over GST control)
CATCCG	2.09 fold enrichment (6-mer frequency, TF over GST control)	2.2 fold enrichment (6-mer frequency, TF over GST control)	1.86 fold enrichment (6-mer frequency, TF over GST control)	2.45 fold enrichment (6-mer frequency, TF over GST control)	1.86 fold enrichment (6-mer frequency, TF over GST control)	2.19 fold enrichment (6-mer frequency, TF over GST control)	2.01 fold enrichment (6-mer frequency, TF over GST control)	2.29 fold enrichment (6-mer frequency, TF over GST control)	2.5 fold enrichment (6-mer frequency, TF over GST control)	2.77 fold enrichment (6-mer frequency, TF over GST control)	2.19 fold enrichment (6-mer frequency, TF over GST control)	2.11 fold enrichment (6-mer frequency, TF over GST control)	1.82 fold enrichment (6-mer frequency, TF over GST control)	1.71 fold enrichment (6-mer frequency, TF over GST control)	2.11 fold enrichment (6-mer frequency, TF over GST control)	1.9 fold enrichment (6-mer frequency, TF over GST control)	2.19 fold enrichment (6-mer frequency, TF over GST control)
